Results from PubChem BioAssay AID1117299 (National Center for Advancing Translational Sciences (NCATS), 2015).
Where a structure was tested more than once in an assay, its records may differ in their call. Activity calls are given as the source filed them. Calls follow the shape of the full dose curve.

Conditions: Ebola virus entry assay, green fluorescence channel

Row | SMILES | AC50 | outcome
1 | C[C@@H]1O[C@@H](O[C@H]2CC[C@@]3(C)[C@H](CC[C@@H]4[C@H]3C[C@@H](O)[C@]3(C)[C@@H](C5=CC(=O)OC5)CC[C@]43O)C2)C[C@H](O)[C@@H]1O[C@H]1C[C@H](O)[C@H](O[C@H]2C[C@H](O)[C@@H](O)[C@@H](C)O2)[C@H](C)O1 (stereo in doubt) | 112 nM (active) | 
2 | CC[C@]1(O)C[C@@H]2CN(CCc3c([nH]c4ccccc34)[C@@](C(=O)OC)(c3cc4c(cc3OC)N(C)[C@H]3[C@@](O)(C(=O)OC)[C@H](OC(C)=O)[C@]5(CC)C=CCN6CC[C@]43[C@@H]65)C2)C1 | 137 nM (active) | 
3 | CNCCCC12CCC(c3ccccc31)c1ccccc12 | 6850 nM (active) | 
4 | CC[C@H]1OC(=O)[C@H](C)[C@@H](O[C@H]2C[C@@](C)(OC)[C@@H](O)[C@H](C)O2)[C@H](C)[C@@H](O[C@@H]2O[C@H](C)C[C@H](N(C)C)[C@@H]2O)[C@](C)(O)C[C@@H](C)CN(C)[C@H](C)[C@@H](O)[C@]1(C)O | 7690 nM (active) | 
5 | CO[C@H]1C[C@@H]2CC[C@@H](C)[C@@](O)(O2)C(=O)C(=O)N2CCCC[C@@H]2C(=O)O[C@H]([C@@H](C)C[C@@H]2CC[C@H](O)[C@H](OC)C2)CC(=O)[C@H](C)C=C(C)[C@@H](O)[C@@H](OC)C(=O)[C@H](C)C[C@H](C)C=CC=CC=C1C | 17700 nM (active) | 
6 | CCC1=C[C@@H]2CN(C1)Cc1c([nH]c3ccccc13)[C@@](C(=O)OC)(c1cc3c(cc1OC)N(C)[C@H]1[C@@](O)(C(=O)OC)[C@H](OC(C)=O)[C@]4(CC)C=CCN5CC[C@]31[C@@H]54)C2 | 109 nM (active) | 
7 | CCCSc1ccc2nc(NC(=O)OC)[nH]c2c1 |  | inactive
8 | CC[C@H]1OC(=O)[C@H](C)[C@@H](O[C@H]2C[C@@](C)(OC)[C@@H](O)[C@H](C)O2)C(C)[C@@H](O[C@@H]2O[C@H](C)C[C@H](N(C)C)[C@@H]2O)[C@](C)(OC)C[C@@H](C)C(=O)[C@H](C)[C@@H](O)[C@]1(C)O (stereo partly specified) | 5440 nM (active) | 
9 | CN(C)CCCN1c2ccccc2CCc2ccc(Cl)cc21 | 7690 nM (active) | 
10 | CN1CCN(CCCN2c3ccccc3Sc3ccc(C(F)(F)F)cc32)CC1 |  | inactive
11 | CO[C@H]1C[C@@H]2CC[C@@H](C)[C@@](O)(O2)C(=O)C(=O)N2CCCC[C@@H]2C(=O)O[C@H]([C@H](C)C[C@@H]2CC[C@H](OCCO)[C@H](OC)C2)CC(=O)[C@H](C)C=C(C)[C@@H](O)[C@@H](OC)C(=O)[C@H](C)C[C@H](C)C=CC=CC=C1C |  | inactive
12 | COC(=O)Nc1nc2ccc(C(=O)c3cccs3)cc2[nH]1 | 685 nM (active) | 
13 | CCCCc1oc2ccc(NS(C)(=O)=O)cc2c1C(=O)c1ccc(OCCCN(CCCC)CCCC)cc1 |  | inactive
14 | Cc1nnc(C(C)C)n1C1C[C@H]2CC[C@@H](C1)N2CC[C@H](NC(=O)C1CCC(F)(F)CC1)c1ccccc1 (stereo partly specified) |  | inactive
15 | CN(C)CCOc1ccc(/C(=C(/CCCl)c2ccccc2)c2ccccc2)cc1 | 1930 nM (active) | 
16 | COc1cc2c(c(OC)c1OC)-c1ccc(OC)c(=O)cc1[C@@H](NC(C)=O)CC2 | 96.8 nM (active) | 
17 | C[C@]12CC[C@@H]3c4ccc(O)cc4C[C@@H](CCCCCCCCCS(=O)CCCC(F)(F)C(F)(F)F)[C@H]3[C@@H]1CC[C@@H]2O (stereo partly specified) | 3060 nM (active) | 
18 | CCCNCC(O)COc1ccccc1C(=O)CCc1ccccc1 (stereo unspecified) |  | inactive
19 | CC/C(=C(\c1ccccc1)c1ccc(OCCN(C)C)cc1)c1ccccc1 | 1530 nM (active) | inactive
20 | CC[C@]1(O)C[C@H]2CN(CCc3c([nH]c4ccccc34)[C@@](C(=O)OC)(c3cc4c(cc3OC)N(C=O)[C@H]3[C@@](O)(C(=O)OC)[C@H](OC(C)=O)[C@]5(CC)C=CCN6CC[C@]43[C@@H]65)C2)C1 | 217 nM (active) | 
21 | CN1[C@@H]2CC[C@H]1CC(OC(c1ccccc1)c1ccccc1)C2 (stereo partly specified) | 3060 nM (active) | 
22 | CN1CCC[C@@H]1CCO[C@](C)(c1ccccc1)c1ccc(Cl)cc1 | 1930 nM (active) | 
23 | COC(=O)Nc1nc2ccc(C(=O)c3ccccc3)cc2[nH]1 | 6110 nM (active) | 
24 | COc1cccc2c1C(=O)c1c(O)c3c(c(O)c1C2=O)C[C@@](O)(C(C)=O)C[C@H]3O[C@H]1C[C@H](N)[C@H](O)[C@H](C)O1 |  | inactive
25 | CCN(CC)CCNC(=O)c1c(C)[nH]c(/C=C2\C(=O)Nc3ccc(F)cc32)c1C |  | inactive
